In PubChem BioAssay:
Activity calls are given as the source filed them.

Legend:
[1] = test system: Plasmodium falciparum Sir2 (PF13_0152, Sir2A); assay: Plasmodium falciparum Sir2A binding compounds – biochemical, small-molecule microarray, 635 nm fluorescence, primary screen (AID 1098); conditions: fluorescence 635 nm, higher = more signal;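 further: score merges spot fluorescence intensity with its signal-to-noise ratio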
[2] = probe aDKK1 binding to arrayed compounds – biochemical, biotinylated probe, 635/667 nm fluorescence, primary screen (AID 1099); conditions: small-molecule microarray, higher = more signal;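 further: score merges 667nm spot fluorescence with signal to noise across triplicate slides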
[3] = probe aCHRDL2 binding to arrayed compounds – biochemical, biotinylated probe, 635/667 nm fluorescence, primary screen (AID 1100); conditions: small-molecule microarray, higher = more signal
[4] = change in splice reporter luminescence, either direction, cell-based, HEK293, spliceosome inhibition project, primary screen (AID 1101); conditions: HEK293 splicing luciferase reporter, 24 h, higher = more signal, called active from +8 up or from −8 down;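 further: HEK293 cells carrying a splicing-competent luciferase reporter gene; test concentration not given here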
[5] = target: Fibroblast growth factor 10 (Homo sapiens) (UniProt O15520); assay: compounds binding fibroblast growth factor 10 – biochemical, small-molecule microarray, 635 nm fluorescence, primary screen (AID 1102); conditions: FGF10 binding, fluorescence 635 nm, higher = more signal
[6] = test system: glycogen synthase kinase-3 (GSK3A per assay name; protocol says GSK3B); assay: compounds binding glycogen synthase kinase-3 – biochemical, small-molecule microarray, 635 nm fluorescence, GSK3A, primary screen (AID 1103); conditions: fluorescence 635 nm, higher = more signal; further: the record names both GSK3A and GSK3B
[7] = target: Epidermal growth factor receptor (Homo sapiens) (UniProt P00533); assay: compounds binding epidermal growth factor receptor – biochemical, small-molecule microarray, 635 nm fluorescence, primary screen (AID 1104); conditions: EGFR binding, higher = more signal;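 further: score merges 667 nm emission intensity with spot signal to noise over triplicate slides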
[8] = target: Follistatin-related protein 3 (Homo sapiens) (UniProt O95633); assay: compounds binding follistatin-related protein 3 – biochemical, small-molecule microarray, 635 nm fluorescence, primary screen (AID 1105); conditions: FSTL3 binding, higher = more signal;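 further: score merges emission near 667 nm and signal to noise per printed spot across three slides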
[9] = target: Dickkopf-related protein 1 (Homo sapiens) (UniProt O94907); assay: small molecules binding DKK1 protein – biochemical, small-molecule microarray, 635 nm fluorescence scan, primary screen (AID 1106); conditions: higher = more signal;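 further: score merges emission near 667 nm with signal to noise over three replicate slides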
[10] = test system: Inhibin beta A chain (activin A); assay: small molecules binding activin A – biochemical, small-molecule microarray, 635 nm fluorescence scan, primary screen (AID 1107); conditions: INHBA, higher = more signal;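 further: mouse activin A protein probed at 4.33 µg/mL on printed slides; score merges bound-protein fluorescence near 667 nm with spot signal-to-noise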
[11] = test system: Human papillomavirus type 1a protein E7 (residues 44-93); assay: small molecules binding HPV E7 44-93 – biochemical, small-molecule microarray, residues 44-93, 635 nm fluorescence, primary screen (AID 1108); conditions: fluorescence 635 nm, higher = more signal;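 further: E7 fragment applied at 1 µg/mL in TBST for 1 h at 4 C; score combines spot fluorescence with its signal to noise ratio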
[12] = hepatitis C replication reporter changes, two-sided – Huh7 cells, luciferase reporter, HCV replication inhibitor project, primary screen (AID 1109); conditions: Huh7 HCV replicon luciferase reporter, 48 h; higher = more signal;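 further: huh7 hepatoma cells harbouring a luciferase neomycin HCV replicon reporter; luciferase luminescence as measure of HCV replicon replication; test concentration not given here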
[13] = target: Left-right determination factor 2 (Homo sapiens) (UniProt O00292); assay: small molecules binding LEFTY2 protein – biochemical, small-molecule microarray, 635 nm fluorescence scan, primary screen (AID 1110); conditions: higher = more signal
[14] = target: Calmodulin-1 (Homo sapiens) (UniProt P0DP23); assay: small molecules binding calmodulin-1 with EGTA – biochemical, small-molecule microarray, Cy5-labelled CALM1, profiling panel (AID 1111); conditions: Cy5-CALM1 binding fluorescence, higher = more signal;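 further: labelled calmodulin applied in Tris saline Tween buffer holding calcium plus EGTA and DTT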
[15] = target: Calmodulin-1 (Homo sapiens) (UniProt P0DP23); assay: small molecules binding Ca-loaded calmodulin-1 – biochemical, small-molecule microarray, Cy5-labelled CALM1, plus calcium, artefact control for SMM control-protein annotation, profiling panel (AID 1112); conditions: Cy5-CALM1 binding fluorescence, higher = more signal;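 further: score merges spot fluorescence with signal to noise from triplicate slides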
[16] = probe aWnt5a binding to arrayed compounds – biochemical, biotinylated probe, 635/667 nm fluorescence, primary screen (AID 1113); conditions: small-molecule microarray, higher = more signal;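 further: score merges 667 nm fluorescence intensity with signal-to-noise per printed feature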
[17] = probe aShh binding to arrayed compounds – biochemical, biotinylated probe, 635/667 nm fluorescence, primary screen (AID 1114); conditions: small-molecule microarray, higher = more signal;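 further: probe is biotin-labelled aShh protein from a stem cell growth factor screen; measures binding of labelled protein to compounds printed on the slide; score merges feature fluorescence at 667 nm with signal-to-noise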
[18] = probe aNog binding to arrayed compounds – biochemical, biotinylated probe, 635/667 nm fluorescence, primary screen (AID 1115); conditions: small-molecule microarray, higher = more signal;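 further: probe is biotinylated aNog protein used at 0.15 µg/mL for 1 h at 4 C; z-score combines 667 nm fluorescence of each spot with its signal to noise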
[19] = target: Torsin-1A-interacting protein 1 (Homo sapiens) (UniProt Q5JTV8); assay: compound microarray binding of lysate hLAP1 – cell lysate, small-molecule microarray, COS7 lysate, 635/667 nm fluorescence, primary screen (AID 1116); conditions: 635 nm fluorescence, higher = more signal
[20] = target: Alpha-bungarotoxin (Bungarus multicinctus) (UniProt P60615); assay: compounds binding labelled alpha-BTX control protein – biochemical, small-molecule microarray, Alexa647 label, 635/667 nm fluorescence, artefact control for SMM control protein annotation, profiling panel (AID 1117); conditions: alpha-BTX-A647 binding fluorescence, higher = more signal
Chain of Alpha-bungarotoxin (Bungarus multicinctus) (P60615 whole entry, looked up): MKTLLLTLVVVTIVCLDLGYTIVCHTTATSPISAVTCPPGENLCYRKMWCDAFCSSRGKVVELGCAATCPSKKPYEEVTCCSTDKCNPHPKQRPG

Chain of Dickkopf-related protein 1 (Homo sapiens) (O94907 whole entry, looked up): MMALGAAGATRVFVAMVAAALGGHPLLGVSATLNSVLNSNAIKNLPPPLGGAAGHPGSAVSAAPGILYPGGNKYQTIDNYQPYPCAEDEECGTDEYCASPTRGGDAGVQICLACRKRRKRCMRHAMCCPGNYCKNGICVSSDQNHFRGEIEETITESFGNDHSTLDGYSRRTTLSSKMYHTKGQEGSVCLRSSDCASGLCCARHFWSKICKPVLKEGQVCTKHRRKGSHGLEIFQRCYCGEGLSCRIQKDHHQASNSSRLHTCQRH
Chain of Left-right determination factor 2 (Homo sapiens) (O00292 whole entry, looked up): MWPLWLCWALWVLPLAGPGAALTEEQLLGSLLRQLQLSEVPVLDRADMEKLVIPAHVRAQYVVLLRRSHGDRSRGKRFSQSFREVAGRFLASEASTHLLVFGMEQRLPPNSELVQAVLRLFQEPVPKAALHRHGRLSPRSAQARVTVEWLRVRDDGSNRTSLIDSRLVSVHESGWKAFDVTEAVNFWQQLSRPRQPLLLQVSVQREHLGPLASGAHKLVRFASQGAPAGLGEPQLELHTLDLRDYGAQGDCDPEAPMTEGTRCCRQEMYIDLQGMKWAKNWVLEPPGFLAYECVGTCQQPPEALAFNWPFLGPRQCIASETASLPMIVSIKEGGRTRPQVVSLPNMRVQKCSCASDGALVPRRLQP
Chain of Fibroblast growth factor 10 (Homo sapiens) (O15520 whole entry, looked up): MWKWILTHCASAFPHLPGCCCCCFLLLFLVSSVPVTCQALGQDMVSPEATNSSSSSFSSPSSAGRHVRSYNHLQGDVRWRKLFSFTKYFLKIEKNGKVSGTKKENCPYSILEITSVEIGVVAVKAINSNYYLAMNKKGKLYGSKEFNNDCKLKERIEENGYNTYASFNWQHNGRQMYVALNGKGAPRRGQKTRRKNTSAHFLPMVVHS
Chain of Follistatin-related protein 3 (Homo sapiens) (O95633 whole entry, looked up): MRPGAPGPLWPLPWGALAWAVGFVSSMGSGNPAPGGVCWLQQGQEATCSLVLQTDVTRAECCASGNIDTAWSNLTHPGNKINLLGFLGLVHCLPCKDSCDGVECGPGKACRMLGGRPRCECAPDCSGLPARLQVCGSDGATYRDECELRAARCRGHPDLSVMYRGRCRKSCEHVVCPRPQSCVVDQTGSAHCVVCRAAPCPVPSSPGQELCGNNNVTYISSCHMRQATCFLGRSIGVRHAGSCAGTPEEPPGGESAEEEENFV
Chain of Epidermal growth factor receptor (Homo sapiens) (P00533 whole entry, looked up): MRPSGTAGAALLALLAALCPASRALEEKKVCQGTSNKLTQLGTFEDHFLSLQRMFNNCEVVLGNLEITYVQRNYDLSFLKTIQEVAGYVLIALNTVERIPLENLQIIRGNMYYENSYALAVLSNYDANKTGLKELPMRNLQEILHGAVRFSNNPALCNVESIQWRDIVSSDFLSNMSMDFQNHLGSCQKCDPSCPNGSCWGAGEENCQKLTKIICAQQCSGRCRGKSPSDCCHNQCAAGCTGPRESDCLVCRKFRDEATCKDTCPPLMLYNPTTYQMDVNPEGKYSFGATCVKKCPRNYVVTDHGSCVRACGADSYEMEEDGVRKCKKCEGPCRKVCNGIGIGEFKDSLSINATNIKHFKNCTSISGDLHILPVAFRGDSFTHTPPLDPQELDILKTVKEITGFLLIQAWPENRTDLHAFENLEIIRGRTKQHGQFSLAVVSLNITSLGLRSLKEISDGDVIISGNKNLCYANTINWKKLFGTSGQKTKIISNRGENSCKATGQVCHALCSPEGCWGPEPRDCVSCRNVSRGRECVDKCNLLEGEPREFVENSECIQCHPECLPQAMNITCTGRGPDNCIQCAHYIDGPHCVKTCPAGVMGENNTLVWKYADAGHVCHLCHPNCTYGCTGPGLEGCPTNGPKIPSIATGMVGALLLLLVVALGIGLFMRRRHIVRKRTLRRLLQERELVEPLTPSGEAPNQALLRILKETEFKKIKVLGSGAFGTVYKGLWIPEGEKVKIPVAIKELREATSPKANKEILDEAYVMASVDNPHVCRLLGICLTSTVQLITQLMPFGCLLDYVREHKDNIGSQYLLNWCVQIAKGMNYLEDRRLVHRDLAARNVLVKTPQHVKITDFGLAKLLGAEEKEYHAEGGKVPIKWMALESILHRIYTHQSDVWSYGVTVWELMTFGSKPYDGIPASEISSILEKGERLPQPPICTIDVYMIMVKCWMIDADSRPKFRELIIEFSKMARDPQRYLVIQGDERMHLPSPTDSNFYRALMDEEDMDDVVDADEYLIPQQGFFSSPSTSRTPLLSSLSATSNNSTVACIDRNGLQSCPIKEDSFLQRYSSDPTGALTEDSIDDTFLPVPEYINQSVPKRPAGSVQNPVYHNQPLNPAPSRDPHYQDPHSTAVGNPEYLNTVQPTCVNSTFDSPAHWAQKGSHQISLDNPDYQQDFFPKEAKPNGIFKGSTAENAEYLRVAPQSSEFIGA
Chain of Torsin-1A-interacting protein 1 (Homo sapiens) (Q5JTV8 whole entry, looked up): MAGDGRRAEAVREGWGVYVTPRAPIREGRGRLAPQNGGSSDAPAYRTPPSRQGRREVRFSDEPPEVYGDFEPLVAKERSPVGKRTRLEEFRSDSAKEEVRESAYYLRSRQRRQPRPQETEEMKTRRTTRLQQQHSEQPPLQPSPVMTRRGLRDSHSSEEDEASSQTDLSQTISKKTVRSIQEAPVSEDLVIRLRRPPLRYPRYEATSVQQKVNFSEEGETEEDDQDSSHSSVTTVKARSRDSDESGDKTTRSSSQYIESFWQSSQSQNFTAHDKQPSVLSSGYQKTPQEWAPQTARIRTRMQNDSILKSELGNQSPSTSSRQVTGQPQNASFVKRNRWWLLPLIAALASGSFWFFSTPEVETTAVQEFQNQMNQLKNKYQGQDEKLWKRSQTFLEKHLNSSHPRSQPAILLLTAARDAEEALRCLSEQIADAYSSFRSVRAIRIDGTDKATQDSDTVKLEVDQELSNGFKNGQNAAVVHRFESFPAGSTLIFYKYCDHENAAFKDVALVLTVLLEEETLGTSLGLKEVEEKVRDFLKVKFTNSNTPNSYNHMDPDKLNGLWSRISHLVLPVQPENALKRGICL

Row | SMILES | composite z-score [1] | composite z-score [2] | composite z-score [3] | z-score [4] | composite z-score [5] | composite z-score [6] | composite z-score [7] | composite z-score [8] | composite z-score [9] | composite z-score [10] | composite z-score [11] | z-score [12] | composite z-score [13] | composite z-score [14] | composite z-score [15] | composite z-score [16] | composite z-score [17] | composite z-score [18] | composite z-score [19] | composite z-score [20]
1 | O=C1OCC=C[C@H]2OC34C=CCN(Cc5ccccc5)C(=O)[C@H]3N(CCCCCCO)C(=O)[C@@H]4[C@@H]12 (stereo not given in full) | 1.82 | -0.305 | 0.777 | 0.148 (inactive) | -0.735 | -0.868 | -0.825 | -0.608 | -1.03 | 0.652 | -1.08 | 0.141 | -1.19 | -0.274 | 0.466 | -0.161 | -0.0396 | -0.302 | 2.46 | -0.367
2 | C=CCNC(=O)[C@H]1[C@@H]2C(=O)O[C@@H](c3ccccc3)[C@@H](c3ccccc3)N2[C@@H](c2ccc(O)cc2)[C@]12C(=O)N(C(=O)OCCOC)c1ccccc12 | 1.27 | -0.689 | -0.0623 | -1.59 (inactive) | 1.24 | 0.226 | 1.11 | 0.552 | 0.298 | 0.204 | 1.42 | -0.585 | 0.18 | 0.763 | -0.0816 | -0.0573 | -0.331 | -0.206 | 0.793 | 0.712
3 | CCOC(=O)C[C@H]1[C@H](OC(=O)c2cc3ccccc3oc2=O)[C@@H](NC(=O)Cc2ccc(OC)cc2)c2cc(OCCCO)ccc2N1C(=O)c1ccc2ccccc2n1 | 0.195 | 0.0588 | -0.335 | 0.126 (inactive) | 1.28 | 0.372 | 0.409 | 0.889 | 0.578 | 0.155 | 0.178 | -0.664 | 0.774 | -0.0597 | -0.399 | 0.0257 | -0.214 | 0.0023 | 0.514 | 0.26
4 | COC(=O)[C@@]1(Cc2ccc(OC)cc2)[C@H]2c3cc(C(=O)N4CCCC4)n(Cc4c(-c5ccccc5)noc4C)c3C[C@H]2CN1C(=O)c1ccccc1 | 0.743 | 1.08 | 1.12 | -3.14 (inactive) | 1.4 | 0.495 | 0.713 | 1.2 | -0.414 | 0.641 | 1.41 | -2.21 | -0.181 | 1.5 | 0.716 | 0.42 | 0.268 | 1.85 | 0.764 | 0.818
5 | CCOc1cc(C(O)C2C=CC3C(=O)N(c4ccccc4)C(=O)C3N2Nc2ccc(C#N)cc2)ccc1O (stereo not given) | 0.146 | 1.3 | 0.643 | 0.751 (inactive) | 0.0415 | -0.0102 | -0.209 | 0.472 | -0.454 | 0.713 | 0.0289 | -0.131 | -0.0669 | 1.81 | 0.0646 | -0.261 | -0.315 | 0.0582 | 0.562 | 1.28
6 | COc1cc2c(cc1OC)CN(C(=O)[C@@H]1[C@H]3C(=O)O[C@H](c4ccccc4)[C@H](c4ccccc4)N3[C@H](c3ccc(OCCO)cc3)[C@@]13C(=O)Nc1ccccc13)CC2 | 1.41 | 0.0269 | 0.0159 | 0.576 (inactive) | 1.4 | 1.17 | 0.399 | 1.07 | 0.343 | 0.508 | 1.44 | -1.68 | 0.351 | 1.04 | 0.0568 | 0.133 | 0.0328 | -0.592 | 1.14 | 1.91
7 | O=C1NC(=O)C2C1C=CC(C(O)c1ccco1)N2Nc1ccccn1 (stereo not given) | 0.76 | -0.0191 | 0.0668 | 1.69 (inactive) | 0.32 | 0.03 | 0.217 | -0.374 | -0.172 | 1.01 | -0.45 | 0.314 | -0.111 | -0.334 | -0.0734 | -0.2 | 0.111 | -0.295 | 0.38 | 0.0104
8 | CN1C(=O)C2C=CC(C(O)C#Cc3ccccc3)N(Nc3ccccc3)C2C1=O (stereo not given) | 1.58 | 0.932 | 0.891 | 1.24 (inactive) | 1.33 | 1.31 | 0.56 | 1.42 | -0.184 | 0.926 | 1.45 | 0.234 | 0.302 | 1.18 | 0.533 | 0.0381 | -0.0243 | 1.35 | 1.11 | 1.35
9 | O=C1OCC=C[C@H]2OC34C=CCN(c5ccc(Cl)cc5)C(=O)[C@H]3N(CCO)C(=O)[C@@H]4[C@@H]12 (stereo not given in full) | 0.201 | -0.521 | 0.777 | 0.169 (inactive) | -0.25 | -0.747 | -0.962 | -1.68 | -1.71 | -0.303 | -0.0723 | -0.515 | -0.884 | -0.577 | 0.515 | -0.28 | -0.304 | -0.115 | 0.0143 | -0.003
10 | [N-]=[N+]=NCc1ccccc1[C@H]1OC(c2ccc(OCCCO)cc2)=N[C@@]1(CCS(=O)(=O)c1ccccc1)C(=O)NCC(O)CO (stereo not given in full) | 1.54 | 0.658 | 1.18 | 0.542 (inactive) | 1.32 | 0.752 | -0.0986 | 0.264 | -0.0898 | 0.501 | 1.46 | -0.157 | -0.342 | 1.42 | 0.66 | 0.143 | 0.522 | 1.59 | 1.96 | 1.66
11 | CC(CO)N1C(=O)[C@@H]2[C@H]3C(=O)OCC=C[C@H]3OC23C=CCN(CCN2CCOCC2)C(=O)[C@@H]13 (stereo not given in full) | 1.12 | -0.373 | -0.646 | 0.497 (inactive) | -0.199 | 0.248 | -0.101 | 0.152 | 0.439 | 0.777 | -0.186 | 0.606 | -0.396 | -0.998 | -1.55 | -0.144 | -0.309 | -0.5 | -0.469 | -0.245
